Drawing on the OligoGym collection, this text covers sensor-assay potency score (higher = more potent) for 40 sequences.
Further: reference of the scale not given here.

In the first test the target is MED31. Description: pooled miR-30 sensor sort-seq; sequence = guide strand. The conditions noted are these: shRNA.
TCGATTTCCAGCATCATCTGTC returned a sensor-assay potency score (higher = more potent) of 0.22.

On to TCTAACATGTGTAAACACTGAG, for which the sensor-assay potency score (higher = more potent) came out at 0.543.

TCCAACTCCAACTGAAACCGAA displayed a sensor-assay potency score (higher = more potent) of -1.04.

In turn, TTTTTTGTCTTCACTGTACAAA displayed a sensor-assay potency score (higher = more potent) of -0.668.

With AACATGTGTAAACACTGAGGGT, the sensor-assay potency score (higher = more potent) was -0.84.

The sequence TATTGGAGCAGCTCTAACATGT showed a sensor-assay potency score (higher = more potent) of -0.528.

A further test addresses MEI1. The description is as above. The conditions noted are these: shRNA.
Regarding TAGCACTTTCTCCCAGTCCATC, the sensor-assay potency score (higher = more potent) was -1.62.

The sequence AAAGGTAACAGACAGAAGCTTG came in with a sensor-assay potency score (higher = more potent) of -0.962.

Turning to TTCTCTGAATCTCTACTGGAGG, the sensor-assay potency score (higher = more potent) was -0.666.

As to TCTTGCTCTGACACATTCCTGA, the sensor-assay potency score (higher = more potent) worked out at 0.143.

Sequence TAGACTAGCTGCAGGTCTGGGA gave a sensor-assay potency score (higher = more potent) of -0.257.

In the case of TTGCTCTGACACATTCCTGAGC, the sensor-assay potency score (higher = more potent) is -0.804.

TTTTCTGATTGCACTGACCATA registered a sensor-assay potency score (higher = more potent) of -0.486.

TGGAACAGGACTACTAAGCTGG: the sensor-assay potency score (higher = more potent) was found to be 0.124.

ATGGTGAGTATAGACTAGCTGC: the sensor-assay potency score (higher = more potent) is -0.611.

Consider TTGCGCACTAACGACACGCCGG, for which the sensor-assay potency score (higher = more potent) was -1.01.

The sequence TTGTGAGCTGTGTCCACTGGGC returned a sensor-assay potency score (higher = more potent) of -0.159.

The target of the next test is MEN1. The test is described as above. Particulars: shRNA.
TAGATCTCCTCGTCTTCCCGGC gave a sensor-assay potency score (higher = more potent) of -0.0589.

On to TAGAGGGACAGGTCGACGGCGC, for which the sensor-assay potency score (higher = more potent) is -0.785.

Turning to TAGTAGGTCTTGGCTGAGGCAA, the sensor-assay potency score (higher = more potent) is -1.23.

TTCTTCACCAGCTCACGGCTGG yielded a sensor-assay potency score (higher = more potent) of -0.0281.

The sequence TTCAGGTACAGCCAGCTCCGCT gave a sensor-assay potency score (higher = more potent) of -1.42.

Consider TTGTAGTCCTGGATGACAGTGG, for which the sensor-assay potency score (higher = more potent) worked out at 0.138.

For the sequence TTCTTCATCTGCACTTGCGACT, the sensor-assay potency score (higher = more potent) is -0.844.

With TACTTCAAAGAACTCCTTGTAG, the sensor-assay potency score (higher = more potent) was found to be 0.208.

TCATCTGCACTTGCGACTGTGC registered a sensor-assay potency score (higher = more potent) of -1.27.

Turning to TTGTGGTAGAGGGTGAGTGGGT, the sensor-assay potency score (higher = more potent) is -0.985.

The sequence TTCATCTGCACTTGCGACTGTG returned a sensor-assay potency score (higher = more potent) of 0.123.

Sequence TATGACATCGGAGACCTTCTTC had a sensor-assay potency score (higher = more potent) of 0.751.

Another test has as its target MEPCE. The test is described as above. Particulars: shRNA.
In turn, TTGTGGAACAGGTACACAGGAC displayed a sensor-assay potency score (higher = more potent) of -0.946.

Turning to TAGTAGTTCTTGTAGATCGTTT, the sensor-assay potency score (higher = more potent) is -0.407.

In the case of TTCAGATGCACCCACTTGGTGA, the sensor-assay potency score (higher = more potent) was -1.03.

As for TGATGTGTCCGCTCCATCCAAG, the sensor-assay potency score (higher = more potent) is -1.38.

Take TAGTGTCGGATGTTTTGGCGGG: the sensor-assay potency score (higher = more potent) was -0.437.

TTCTTGTAGATCGTTTCTGTAA displayed a sensor-assay potency score (higher = more potent) of -0.866.

In the case of TTGGATTCGGTAGTAGTTCTTG, the sensor-assay potency score (higher = more potent) amounted to 0.313.

In turn, TTGTTGGGGAAGACTGATGTGT returned a sensor-assay potency score (higher = more potent) of -0.599.

Sequence TAACTGAGGCAGCTGGAGGGGC gave a sensor-assay potency score (higher = more potent) of -0.431.

In turn, TTTCGAACGGTGGTGGTCCCTT showed a sensor-assay potency score (higher = more potent) of -0.585.

As for TAGTATTTGCAATAATTCCCAT, the sensor-assay potency score (higher = more potent) was -0.782.
